The list is not random: actives were taken first. Their share in the collection is about 1.4%.
VHR inh abs: blocks human VHR1 dual specificity phosphatase; P51452; recombinant VHR phosphatase, pNPP absorbance; inhibition, % at 13.3 µM; 0.52% of 290,000 active; in the data active = inhibition above about 50%
Target sequence (P51452 whole entry, looked up): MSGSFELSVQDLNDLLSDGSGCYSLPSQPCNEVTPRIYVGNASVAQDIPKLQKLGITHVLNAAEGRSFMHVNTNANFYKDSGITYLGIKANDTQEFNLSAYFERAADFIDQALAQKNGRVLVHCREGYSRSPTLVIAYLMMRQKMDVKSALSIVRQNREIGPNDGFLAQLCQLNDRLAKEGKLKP
SARS 3CLpro inh: SARS-CoV 3CLpro protease inhibition. recombinant SARS-CoV 3CLpro, quenched FRET peptide cleavage. P0C6X7. inhibition, % at 6 µM. 0.14% of 290,000 active; in the data active = inhibition above about 12%
MazF activator: increases E. coli MazEF RNase cleavage of RNA; activation, % at 20 µM; 0.32% of 350,000 active; FAM/BHQ RNA-DNA oligo cleavage fluorescence, 5 h; P0AE70; AID 504720; in the data active = activation above about 50%
Target sequence (P0AE70 whole entry, looked up): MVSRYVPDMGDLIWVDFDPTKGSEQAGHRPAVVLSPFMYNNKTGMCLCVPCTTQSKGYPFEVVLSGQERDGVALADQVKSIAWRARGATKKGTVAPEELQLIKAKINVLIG
CCHF vOTU inh: blocks the CCHF virus ovarian tumor domain protease. CCHFV vOTU protease, Pep-AMC fluorescence. inhibition, % at 11.5 µM. 0.55% of 370,000 active. AID 651958; in the data active = inhibition above about 30%; note: 0% = vehicle wells with enzyme and 100% = no enzyme wells
BJeLR viability: BJeLR cell viability loss; AID 1554; inhibition, % (no concentration beside the values); 0.17% of 300,000 active; BJeLR (HRASV12) viability, CellTiter-Glo ATP luminescence, 48 h; in the data active = inhibition above about 50%
* hit, by the source's call; . = no result given.

SMILES | VHR inh abs | SARS 3CLpro inh | MazF activator | CCHF vOTU inh | BJeLR viability
Cc1snc2sc(C(=O)c3ccc(Br)cc3)c(N)c12 | 11.6 | 3.7 | 16.3 | 2.9 | -0.4
Cc1cccc(CCNC(=O)CSc2nc3c([nH]2)c(=O)n(C)c(=O)n3C)c1 | . | . | . | -1.4 | .
O=C(CN1C(=O)COc2ccccc21)N1CCOCC1 | -9.0 | -1.5 | -21.3 | 7.4 | 7.3
CCn1c(=N)c(S(=O)(=O)c2ccccc2)cc2c(=O)n3ccccc3nc21 | 13.9 | -2.5 | 228.2* | -30.0 | -3.1
COc1ccc(N2CCN(S(=O)(=O)c3c(C(=O)N4CCOCC4)c(C)n(C)c3C)CC2)cc1 | 51.2* | -0.8 | 1.3 | -7.8 | -5.0
CCCCCCCCN1C(=O)[C@@H](CC(=O)NCCCOC)C[C@@]2(C(=O)OC)C1=C[C@H](COCc1ccccc1)O[C@@H]2C | . | . | . | 15.1 | .
Cc1cccc(-c2nc3c(c(SCC(=O)N4CCOCC4)n2)COC(C)(C)C3)c1 | 59.8* | -0.6 | 13.2 | 0.3 | 4.4
O=C(N/N=C/c1ccc([N+](=O)[O-])cc1)c1cccs1 | 36.0 | -2.8 | -1.8 | 16.6 | 2.2
CCOC(=O)C1(Cc2ccccc2)CCN(Cc2ccc(C)cc2)CC1 | . | . | . | 4.4 | .
Cc1ccccc1C(=O)NC1CCCCN(Cc2ccc(Cl)cc2)C1=O (stereo not drawn) | . | . | . | -4.7 | .
CCC(C(=O)Nc1cccc(C(F)(F)F)c1)c1ccccc1 (stereo not drawn) | 13.7 | 12.9* | -13.8 | 4.0 | -1.4
Cc1cc(C)cc(N2C(=O)NC(=O)/C(=C\c3cc(C)n(C)c3C)C2=O)c1 | -3.2 | 2.7 | 92.2* | -0.3 | 4.5
COc1ccc(Cn2c(=O)[nH]c3cc(C(=O)NC4CCCC4)ccc3c2=O)cc1 | 1.5 | 0.6 | -13.4 | -9.4 | -8.2
CC(C)C(=O)Nc1c(C(=O)N2CCN(c3ncccn3)CC2)oc2ccccc12 | 52.7* | -2.6 | 0.9 | -9.3 | -0.7
O=S(=O)(CC(O)(c1ccccc1)c1ccccc1)CC(O)(c1ccccc1)c1ccccc1 | . | . | 69.3* | -13.0 | .
COc1ccc(CNC(=O)OC2CC3CC2[C@H]2CCCCN2C3)cc1 (stereo partly drawn) | . | . | . | -4.4 | .
CC(C)C[C@H]1COc2cccc(F)c2S(=O)(=O)N1Cc1cn(CC2CCCCC2)nn1 | . | . | . | 0.0 | .
CCOC(=O)[C@]12CCCC=C1N(Cc1ccc(OC)cc1)C(=O)[C@@H]2CC(=O)NCCc1ccccc1OC | . | . | . | 5.6 | .
COc1ccc(-c2csc3nc(-c4ccc(C)cc4)oc(=O)c23)cc1OC | 91.8* | 3.6 | -90.4 | -5.3 | 11.4
COC(=O)[C@]12C[C@H](CC(=O)N3CCCC3)C(=O)N(CCC3=CCCCC3)C1=C[C@H](C(C)(C)C)O[C@@H]2C | . | . | . | 15.0 | .
Cc1ccc(C2=CCN(C)C(=O)N2c2ccccc2)cc1 | . | . | . | -0.1 | .
CC(C)(C)C(=O)OC12CCCN(C1)/C(=C/c1ccncc1)C2 (stereo not drawn) | . | . | . | -1.7 | .
O=C(NC(=S)N1CCN(c2ccc([N+](=O)[O-])cc2)CC1)c1ccco1 | 53.0* | 1.5 | 2.4 | -12.2 | 2.6
Oc1cc(Nc2ccccc2)cc2cccnc12 | . | . | -7.6 | 2.1 | .
CCC(C)NC(=O)Nc1ccccc1C (stereo not drawn) | 51.6* | 3.8 | -1.0 | 7.2 | 6.5
SMILES | VHR inh abs | SARS 3CLpro inh | MazF activator | CCHF vOTU inh | BJeLR viability
COc1ccccc1/C=C/c1ccc2cccc(O)c2n1 | 52.6* | -1.7 | -0.2 | 10.6 | 10.3
Cc1ccc(NC(=O)Cc2cccc(OC(F)(F)F)c2)c(S(=O)(=O)N2CCOCC2)c1 | . | . | . | 1.6 | .
CCOc1ccc(-n2c(SCc3cccc4ccccc34)nnc2-c2ccc(C)cc2)cc1 | . | . | . | 11.9 | .
COC(=O)[C@]12CCCCC=C1N(Cc1ccc(OC)cc1)C(=O)[C@@H]2CC(=O)N1CCOCC1 | . | . | . | -7.7 | .
CC(C)c1cc(=O)oc2c3c4c(cc12)CCCN4CCC3 | 18.2 | 2.3 | 87.9* | -119.6 | -5.9
OC(Cn1ccnc1)c1ccc(Cl)cc1Cl (stereo not drawn) | 28.7 | 3.2 | 158.8* | -12.0 | 1.4
CCOC(=O)c1ccccc1NC(=O)Cn1cnc2c(cnn2-c2ccccc2)c1=O | -4.1 | 1.8 | -4.6 | -8.7 | -16.5
Cn1c(SCC(=O)Nc2ccccc2-c2ccccc2)nnc1-c1ccccc1 | . | . | . | 5.7 | .
CCN1CCN(C(=O)CN2C(=O)COc3ccc(S(=O)(=O)N4CCOCC4)cc32)CC1 | 56.8* | -0.5 | 4.2 | 9.6 | 0.6
CCCCCn1nnnc1C1c2ccccc2OCC(=O)N1Cc1ccco1 (stereo not drawn) | . | . | . | -0.2 | .
CN(C)c1ccc(/C=C2\SC(=S)N(Nc3ncc(C(F)(F)F)cc3Cl)C2=O)cc1 | 17.3 | 3.9 | 52.5* | 6.0 | -2.8
S=C(NCc1ccccc1)Nc1ccncc1 | 52.8* | 0.1 | 4.3 | -10.1 | 8.0
C[C@]12CCC3C(CCC4=CC(O)CC[C@@]43/C=N/O)C1(O)CCC2C1=CC(=O)OC1 (stereo partly drawn) | 19.7 | -2.3 | 6.8 | -15.2 | 69.4*
CCOC(=O)CCCNC(=O)OCCCN1CCC2(CCC(c3ccccc3)CC2)C1=O (stereo not drawn) | . | . | . | -1.9 | .
CCN1CCCCC(NC(=O)c2ccccc2OC)C1=O (stereo not drawn) | . | . | . | 0.5 | .
Cc1c(C(=O)OCC(=O)N2CC(=O)Nc3ccccc32)oc2ccc(Br)cc12 | 14.6 | -1.4 | -27.1 | 8.9 | 67.6*
Cc1ccc(CN(C(=O)N2CCN(C)CC2)S(=O)(=O)c2ccc(C)cc2)cc1 | . | . | 5.4 | -0.9 | 0.2
Cc1ccc(-c2nc3sc(C#N)c(N)n3c(=O)c2C#N)cc1 | 18.2 | 2.3 | 733.2* | -10.9 | -2.2
Cc1ccc(Cn2nnc3c(=O)[nH]c(C4CCCN(S(=O)(=O)c5ccccc5)C4)nc32)cc1 (stereo not drawn) | 50.9* | -0.1 | 10.0 | -7.2 | -4.4
CCOC(=O)N1CCN(C2=C(NS(=O)(=O)c3ccccc3)C(=O)c3ccccc3C2=O)CC1 | -17.6 | -0.2 | 4.3 | 88.8* | 2.2
O=C(NCC1COc2ccccc2O1)c1ccc(NC(=O)c2c(Cl)cccc2Cl)cc1 (stereo not drawn) | . | . | . | 0.4 | .
COc1cccc(N2C(=O)NC(=O)/C(=C/c3ccc4c5c(cccc35)CC4)C2=O)c1 | 50.8* | 3.2 | . | -44.5 | 1.1
CCCNC(=O)/C(C#N)=C1\N=C(NC(=O)c2ccco2)c2ccccc21 | -10.2 | -0.8 | 90.0* | 12.2 | 13.9
Fc1cccc(Cl)c1Cn1ncc2ccccc21 | 53.0* | 2.0 | -1.9 | 1.9 | 1.6
COc1cc2c(cc1OC)CSC1C(=O)N(C)C(SC2)C(=O)N1C | . | . | . | -2.6 | .
Cc1nn2c(NCCCN3CCOCC3)c3c(nc2c1-c1ccccc1)CCC3 | 8.1 | 2.0 | 4.5 | 0.9 | -14.0
N#Cc1c(NC(=O)c2ccccc2Cl)n(Cc2ccccc2)c2nc3ccccc3nc12 | 30.5 | 1.4 | -3.4 | 100.7* | .
O=C(c1ccccc1)c1nn(-c2ccccc2)c(=O)cc1C(F)(F)F | 0.0 | 2.1 | 7.3 | -1.8 | 3.9
O=C(Nc1cccc(C(F)(F)F)c1)C(SCCO)c1ccccc1 (stereo not drawn) | -3.4 | 4.6 | 0.3 | -2.0 | -10.0
